Data from PubChem BioAssay AID1259415 (National Center for Advancing Translational Sciences (NCATS), 2018).
Several values for one entry are separate records, joined by “and”; a condition that tells them apart may be missing. Equal entries are not always repeated. Among all 410,000 compounds or so, about 18,000 (4.4%) were called active. Another 7% or so got no clear call; they are omitted. The entries come from a sample that favours actives as a whole. Values without a mark were called inactive. Rule as the data show it: active = activity change below about -60%; inconclusive = no clear call, values can overlap the other calls; inactive = above about -39%.

Assay: qHTS Assay for inhibitors of the human cytomegalovirus (HCMV)
Settings: HFF cells, HCMV-luciferase reporter, 72 h; at 57.5 µM; stronger effect = lower value
Procedure, shortened: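 Human foreskin fibroblasts infected with luciferase-reporter HCMV at MOI 1 PFU/cell, compounds at two doses. Luciferase measured 72 h post infection; normalized to buffer-only basal and Salinomycin (10uM) controls.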
% is scaled to controls: 0 for no effect and ±100 for the full control effect.

SMILES | activity change, negative = inhibition
CCc1ccc(NC(=O)c2cnc3c(-c4ccccc4)c(C)nn3c2C)cc1 | -0.863%
Cc1ccc(OCC(=O)Nc2ccccc2Sc2ccc(Cl)cc2)c([N+](=O)[O-])n1 | -14.6%
CCCCOc1ccc(Cn2c(=O)oc3ccc(C)cc32)cc1OC | -4.31%
Cc1cc(NC(=O)CSCc2ccccc2C)no1 | -34.5%
Cc1cc(C)cc(-n2ccnc2SCC(=O)Nc2nc3ccccc3s2)c1 | -5.53%
COc1ccc2oc(-c3ccc(C)c(NC(=O)c4sc5ccccc5c4Cl)c3)nc2c1 | 47.4%
CCOc1cc2[nH]c(=S)n(CCN3CCCCC3C)c(=O)c2cc1OCC (stereo not given) | 0.001%
Cc1oc2ncnc(N3CCOCC3)c2c1C(=O)NCCc1ccccc1 | -27.7%
CC1CN(CCOc2ccccc2[N+](=O)[O-])CC(C)O1 (stereo not given) | -21.7%
Cc1cc(-c2n[nH]c(=S)n2/N=C/C(Br)=C/c2ccccc2)n[nH]1 | -95% (active)
CCc1ccc(C2=CC(=O)CC(C)(C)C2=O)cc1 | -23%
O=C1CCCN1CCCNC(=S)Nc1ccc(F)c(Cl)c1 | -22.1%
Cc1ccc(-n2c(C)cc(C(=O)CSc3nnc4ccccn34)c2C)cc1 | -86.1% (active)
Cc1cccc(NC(=O)N2CCC(CN3CCc4ccccc4C3)CC2)c1C | 7.59%
CC1CCCN(C(=O)Cn2c(=O)oc3ccccc32)C1 (stereo not given) | 12.6%
O=C1CC(c2nnc(Cc3ccc(Cl)cc3)o2)CN1c1ccccc1 (stereo not given) | -4.62%
Cc1nnc(C)n1-c1ccc(C(=O)Nc2cccc(Br)c2)cc1 | 33.2%
C=CCN(CC=C)S(=O)(=O)c1ccc(C(=O)Nc2nc3c(s2)CCc2ccccc2-3)cc1 | -86.4% (active)
CC(C)(Oc1ccc(C2CC2(Cl)Cl)cc1)C(=O)O (stereo not given) | -0.36%
CC1=CC(C)(C)NC(=S)N1NC(=O)c1ccccc1Cl | 38.2%
CCOC(=O)c1c(CN(C)C)n(-c2ccccc2)c2cc(Br)c(O)cc12 | -35%
Cc1cccc(OCCCC(=O)Nc2ccc(S(=O)(=O)N3CCCC3)cc2)c1 | 10.4%
Cc1ccc(S(=O)(=O)N2[C@@H](c3cccc4ccccc34)C(C(=O)O)=C[C@H]2C(C)(C)C)cc1 | -14.1%

SMILES | activity change, negative = inhibition
CCOC(=O)C1Sc2[nH]c(=O)sc2C(c2ccc(Cl)cc2)C1C(=O)OCC (stereo not given) | -32.8%
CCc1ccc(C(=O)NNC(=O)C2CCN(c3ncnc4sc(C)c(C)c34)CC2)cc1 | -65.2% (active)
CC1(C(=O)NNC(=S)NCC2CCCO2)CC1(Cl)Cl (stereo not given) | -5.76%
CCC(C(=O)Nc1cccc(Cl)c1C)n1nc(-c2ccc(C)cc2)ccc1=O (stereo not given) | 12.4%
COc1ccc(N=CN2c3ccccc3-n3cccc3C2CCc2ccccc2)cc1 (stereo not given) | 29.9%
Cc1ccc(C)c(NC(=O)Cn2ccn(-c3ccc(F)cc3)c(=O)c2=O)c1 | -35.9%
CCC(C)(O)C(=O)OC1C(=O)OC2CC3C(C)=CC(=O)C(O)C3(C)C3C4(O)OCC23C1C(C)C4O (stereo not given) | -96.7% (active)
Fc1ccccc1N=C1Nc2cccc3cccc1c23 | -68.6% (active)
C=CCNc1ncnc2ccc(Br)cc12 | -60.6% (active)
O=C(NCc1ccco1)O[C@H]1CC[C@@]23CCCN2C(=O)CCC[C@H]3[C@H]1Cc1ccccc1 | 13.9%
COc1cccc(C(NC(C)=O)c2nc(-c3ccccc3OC)cs2)c1 (stereo not given) | 28.9%
CCC(C)Nc1oc(-c2ccc(COc3ccc(Cl)cc3)o2)nc1C#N (stereo not given) | -28.6%
COc1ccc(C)cc1Nc1nc2ccccc2c2nnc(C)n12 | 18.4%
C[C@@H]1CC[C@@]2(OC1)O[C@H]1C[C@H]3[C@@H]4CC=C5C[C@@H](O)[C@H](O)C[C@]5(C)C4CC[C@]3(C)[C@H]1[C@@H]2C (stereo not given in full) | -70.9% (active)
COc1ccc(/C=C/c2noc(-c3ccccc3O)n2)cc1OC | 63.9%
O=C(CC(c1cccs1)N1Cc2ccccc2C1=O)Nc1ccc(F)cc1F (stereo not given) | 5.86%
CCCNC(=O)c1onc(CSc2ccc(F)cc2)c1C(=O)NC(C)C | -14.5%
Cc1ccc(NC(=O)CCCn2c(=O)c3cccn3c3ccccc32)cc1Cl | 4.78%
COc1cc(NS(=O)(=O)c2ccc3ccccc3c2)c2ncccc2c1 | -79.8% (active)
O=C(Nc1ccc(C(=O)OCc2cc(=O)n3nc(C4CC4)sc3n2)cc1)c1ccc(F)cc1 | 7.95%
CNS(=O)(=O)c1ccc2c(c1)[nH]c(=S)n2C | -5.5%
COc1ccc(CCNCc2c(C(=O)O)c(C)n(Cc3cccc(C)c3)c2C)cc1OC | -1.54%
NS(=O)(=O)c1ccc(CCNC(=O)CCCCCn2c(=O)[nH]c3ccccc3c2=O)cc1 | 34%

SMILES | activity change, negative = inhibition
Cc1cc(C(=O)OCC(=O)c2c(N)n(C)c(=O)n(C)c2=O)c(C)o1 | -20.6%
COc1cccc(C(=O)N(Cc2cccc(Cl)c2)Cc2ccco2)c1 | -7.17%
O=c1o[nH]c(-c2ccccc2)c1N=Nc1c(F)cccc1Cl | -12.9%
COc1cc(CNCCSc2nnnn2C)ccc1OCc1ccc(Cl)cc1Cl | -13.2%
Cc1ccc2nc(COc3ccccc3NC(=O)Nc3ccc(F)c(Cl)c3)cc(=O)n2c1 | 9.77%
Cc1ccc(CCNC(=O)c2ccc(CNS(=O)(=O)c3ccc(C)cc3)cc2)cc1 | -11.4%
CCOC(=O)c1c(C)[nH]c(CCC(=O)Nc2ccc(OC)c(OC)c2)c1C | 41.8%
COc1ccc(Cl)cc1NC(=O)CSc1nc(-c2cccs2)cc(C(F)(F)F)n1 | -23.8%
Cc1ccc(CN(C(=O)c2ccccc2[N+](=O)[O-])c2ccccn2)cc1 | 3.28%
O=C(Cn1c(=O)nc(-c2ccccc2)c2cc(Cl)ccc21)NCc1ccc(Cl)cc1 | 4.55%
CN(Cc1cccs1)C(=O)Cc1c[nH]c2ccccc12 | 26%
CSc1ccc(C2C(C(=O)Nc3ccccc3)=C(C)Nc3nc4ccccc4n32)cc1 (stereo not given) | 8.38%
c1ccc(Cn2nnc3c(NCC4CC4)ncnc32)cc1 | 30.2%
CCCCCc1c(-c2ccc(OC)c(OC)c2)ncn1CCc1ccccc1OC | -102% (active)
C/C(=N/NC(=O)CC(=O)N/N=C(\C)c1ccc([N+](=O)[O-])cc1)c1ccc([N+](=O)[O-])cc1 | -9.56%
O=C1NC(Nc2nc3ccccc3s2)(C(F)(F)F)C(=O)N1C1CCCCC1 (stereo not given) | -63.1% (active)
COc1cc(C(=O)Nc2ccc(OCc3cc(=O)n4ccc(C)cc4n3)cc2)cc(OC)c1OC | 58.3%
CCCCN(C)c1nnc(NC(=O)Nc2ccc(Br)c(C)c2)s1 | -4.35%
CCc1cnc2c(c1SCC(=O)N1CCC(C)CC1)c(=O)n(C)c(=O)n2C | -18.2%
CCN(CC(=O)Nc1c(F)cccc1F)C(=O)CN1c2cccc3cccc(c23)S1(=O)=O | -81.2% (active)
NC(=O)c1ccc(NC(=O)COC(=O)C(Cc2ccccc2)NC(=O)c2ccccc2)cc1 (stereo not given) | 10.9%
CCOc1ccccc1NC(=O)COc1ccc(S(=O)(=O)N2CCCC2)cc1 | -21%
CCOc1ccccc1CNC(=O)c1cnc2c(-c3ccc(OCC)c(OCC)c3)c(C)nn2c1C | -3.31%

SMILES | activity change, negative = inhibition
Cc1noc(C)c1S(=O)(=O)N(C)C[C@H]1Oc2c(NC(=O)Nc3ccc4c(c3)OCO4)cccc2C(=O)N([C@H](C)CO)C[C@@H]1C | 22.1%
CCOC(=O)Cn1c(=O)n(-c2ccccc2OC)c2nc(-c3cccc(F)c3)nc(C(N)=O)c21 | 1.14%
COc1ccc(CNC(=O)COCc2cc(-c3cccs3)on2)cc1OC | -28.2%
CCOC(=O)c1c(NC(=O)/C=C/c2ccc(OC)cc2)sc2c1CCC(C)C2 (stereo not given) | -22.4%
CCOc1cc(/C=N/NC(=O)c2cccc(S(=O)(=O)N3CCOCC3)c2)ccc1OCC(=O)N(C)C | -10.8%
COc1cc([C@H](Cc2ccccc2)NC(C)=O)oc(=O)c1 | -10.1%
Cc1cccc(N2CCN(C(=O)COCc3cc(-c4ccc5c(c4)OCO5)on3)CC2)c1C | 10.8% and 0.0657%
O=C(CC(NCc1cccnc1)C(=O)O)Nc1ccc(O)cc1 (stereo not given) | 5.47%
Cc1ccc(C)c(S(=O)(=O)N(C)c2ccc(OC(=O)C3CCN(C(=O)c4ccc(F)cc4)CC3)cc2)c1 | -83.9% (active)
S=C(NCC1COc2ccccc2O1)Nc1ccc(Br)cc1 (stereo not given) | -67.8% (active)
Cc1cc2c(cc1C)N1C(=O)c3cc4ccccc4cc3NC(=O)C1C(=O)N2 (stereo not given) | -73.2% (active)
CCc1nn(CC(=O)NCC(C)c2ccccc2)c(=O)c2cc3occc3n12 (stereo not given) | -13.6%
CC(=O)c1ccc(NC(=O)CSc2c(C(C)C)cnc3c2c(=O)n(C)c(=O)n3C)cc1 | -7.7%
Oc1cccc2cc(-c3ccncc3)cnc12 | -101% (active)
CCN(CCCNC(=O)CSc1cc(=O)n(C)c2cc(Cl)ccc12)c1cccc(C)c1 | 1.12%
N#Cc1cccc(NC(=O)N[C@H]2CC[C@@]34CCCN3C(=O)CCC[C@H]4C2Cc2ccccc2)c1 (stereo not given in full) | 0.85%
COc1cncc(-c2cnc3sc(NCCc4ccccn4)nn23)c1 | -64.8% (active)
OCCN1CCN(C(=S)c2ccc(-c3ccccc3)cc2)CC1 | -79.4% (active)
CCn1cc(C(=O)N(C)Cc2ccccc2)c(=O)c2cc(S(=O)(=O)N3CCCCCC3)ccc21 | 4.41%
COc1ccc(-c2csc(Nc3ccc(O)cc3)n2)cc1 | -72.3% (active)
CC1CCN(S(=O)(=O)c2ccc3c(ccn3CCC(=O)NCc3ccc(N(C)C)cc3)c2)CC1 | 5.8%
